This is an account of results in PubChem BioAssay.

In assay [1] the test system is Hepatitis C virus NS3 helicase. The assay can be described thus: HCV NS3 helicase inhibitors, primary screen, biochemical, fluorescence polarization, LOPAC1280 library (AID 687035; in the data active means inhibition above about 37%). As to conditions: Purified HCV NS3 helicase, Cy5-dT15 ssDNA binding fluorescence polarization; stronger effect = higher value; concentration not given here. Background: Polarisation of emitted light reports the rotation of a fluorescent probe.

A short description of assay [2]: Cy5 fluorescence quenching or enhancement artefacts, artefact control for HCV NS3 helicase inhibitor project, biochemical, LOPAC1280 (AID 687037). As to conditions: Cy5-DNA-NS3h complex fluorescence interference counterscreen. For orientation: The purpose of a counterscreen is to sort out artefacts and off-target activity.
The test system of assay [3] is Aerobactin synthetase IucA (Klebsiella pneumoniae). The assay can be described thus: IucA aerobactin synthetase inhibitors, biochemical, Tocris library, absorbance (AID 1345561).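 Further: 100% = enzyme without compound and 0% = no enzyme.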 The following applies: purified IucA enzyme assay, absorbance (OD) read-out; stronger effect = lower value;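 tested at 8 µM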.
A short description of assay [4]: sensitizers of A549 cells to miR-34 induction, primary screen, imaging, A549 dox-inducible miR-34, nuclei and caspase counts (AID 1347080;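 active means compounds whose cell count with miR-34 switched on is under 0.7 times the count with it off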). As to conditions: A549 miR-34 inducible, Hoechst nuclei count, 48 h.
Assay [5] is described as follows: phospholipid biosynthesis inhibitors in animal cells, primary screen, cell-based, LOPAC library, screen 4 (AID 1347384). The following applies: phospholipid biosynthesis inhibition screen, at 10 µM.
Assay [6] can be described thus: viability rescue of complex I mutant cybrids, primary screen, cell-based, galactose medium, ATP luminescence (AID 1645843;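 active means z-score of at least 1.8 in each of two replicates, scored against plate mean and spread of sample wells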;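 further: positive z means more ATP and so rescue of galactose-driven cybrid death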). The following applies: complex I mutant cybrid cells, 72 h, stronger effect = higher value.
A short description of assay [7]: survival rescue of mitochondrial mutant cells in low glucose, primary screen, MELAS cybrids, Rieske KO mouse fibroblasts, CellTiter-Glo (AID 1508586;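 active means mean z-score across replicates of 1.96 or higher in either the MELAS or the Rieske mutant cell line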;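 further: z relative to plate mean and SD of compound and empty wells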). (In general: In ATP-based viability assays light output follows the ATP content of the culture.)
The nature of assay [8]: LFS_MB_P medulloblastoma growth inhibition, cell-based, chromothripsis tumors, cisplatin or BGB combos (AID 1671449; in the data active means inhibition above about 80%;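 further: cells exposed for 96 hours; 0% = vehicle DMSO and 100% = killing by high DMSO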). As to conditions: LFS_MB_P medulloblastoma cells.
Assay [9] can be described thus: HDN33 neuroblastoma growth inhibition, cell-based, chromothripsis tumors, cisplatin or BGB combos (AID 1671450; in the data active means inhibition above about 80%;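 further: cells exposed to compound for four days; 0% = vehicle DMSO and 100% = cell killing by high DMSO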). As to conditions: HDN33 neuroblastoma cells, stronger effect = higher value.
A short description of assay [10]: ICB984 medulloblastoma cell growth inhibition, synergistic combos for chromothripsis tumors, cisplatin or BGB combos (AID 1671451).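 Further: cells exposed for 96 hours before readout; 0% = vehicle DMSO and 100% = killing by high DMSO.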 The following applies: ICB984 medulloblastoma cells, drug combinations, stronger effect = higher value.
Assay [11] can be described thus: HTB85 osteosarcoma cell growth inhibition, synergistic combos for chromothripsis tumors, BGB or cisplatin IC20 combos (AID 1671453; in the data active means inhibition above about 80%;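 further: cells exposed for 96 hours before readout; 0% = vehicle DMSO and 100% = high DMSO killing control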). The following applies: HTB85 osteosarcoma cells, drug combinations, stronger effect = higher value.
Assay [12] in a line: MDA-MB-436 breast carcinoma cell growth inhibition, synergistic combos for chromothripsis tumors, BGB or cisplatin combos (AID 1671458).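 Further: cells exposed for 96 hours; 0% = vehicle DMSO and 100% = killing by high DMSO.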 As to conditions: MDA-MB-436 breast carcinoma growth inhibition, drug combinations, stronger effect = higher value.
The nature of assay [13]: growth inhibition of BT084 medulloblastoma cells, cell-based, ICGC_MB145, cisplatin and BGB IC40 combos (AID 1671461; in the data active means inhibition above about 80%;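 further: cells exposed to drugs for 96 hours; 0% = vehicle DMSO and 100% = high DMSO full killing control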). As to conditions: drug combinations, stronger effect = higher value.
The nature of assay [14]: growth inhibition of RCMB18 medulloblastoma cells, cell-based, cisplatin and BGB IC40 combos (AID 1671462; in the data active means inhibition above about 80%;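 further: cells exposed to compound for four days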). As to conditions: stronger effect = higher value.
A short description of assay [15]: hESC survival regulators, cell-based (AID 493140).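 Further: cells exposed to compounds for four days before counting.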 As to conditions: human embryonic stem cell survival screen; stronger effect = higher value.
A short description of assay [16]: liver-stage malaria parasite growth inhibition, primary screen, cell-based, HepG2, luciferase luminescence, HepG2 viability (AID 624349; in the data active means parasite load remaining mostly below about 12%, no sharp cut-off; inactive means mostly above about 10%;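 further: 100% = mean of DMSO negative control wells on the same plate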). The following applies: P. berghei liver stage in HepG2, luciferase luminescence, concentration not given here; parasite load remaining: stronger effect = lower value; viability: measured here: HepG2 viability without parasites.
Assay [17] in a line: circadian clock period modulators, cell-based, LOPAC library, luminescence reporter (AID 2774).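 Further: values are relative to mean of DMSO wells on each plate.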 The following applies: circadian reporter cells, at 7 µM, actives lie on both sides.
The nature of assay [18]: inhibitors of Cryptococcus chitosan production, flow cytometry, Cibacron Brilliant Red staining (AID 1347148).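 Further: compound exposure lasted three days at 37 degrees C.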 As to conditions: Cryptococcus neoformans chitosan, stronger effect = lower value; at 10 µM unless noted.
Where [19] appears, read: stronger effect = lower value, cell number ratio, induced over uninduced.
[20] abbreviates: measured here: relative caspase fold change +Dox/-Dox.
Setting [21] is: measured here: total cells with miR-34 induction, stronger effect = lower value.
[22] abbreviates: measured here: total cells without miR-34 induction.
Setting [23] is: MELAS cybrid survival, CellTiter-Glo 48 h, stronger effect = higher value.
Setting [24] is: Rieske KO mouse fibroblast survival, CellTiter-Glo 72 h.

SMILES strings stand for the structures. Where “and” joins values, the source holds several entries; their conditions need not be identical. Identical values can stand only once. Calls of active or inactive are those of the source. Unless noted, how the calls were made is not given here.

One may read the inhibition as the drop in the measured response relative to a control, in per cent. The term remaining activity denotes the signal under treatment as a percentage of the control signal. Take `O=C1NC(=O)c2cc(Nc3ccccc3)c(Nc3ccccc3)cc21`: the inhibition in assay [1] is 0% (inactive). Also, the fluorescence ratio (interference) in assay [2] is 1 (inactive). In addition, the remaining activity in assay [3] was 123% (inactive). Besides, the fold change in assay [4] (setting [19]) was 1.14 (inactive) and 0.996 (inactive); in assay [4] (setting [20]), 1.65 and 1.45. Also, the cell count was 3180 and 3240 in assay [4] (setting [21]); 2790 and 3260 in assay [4] (setting [22]). In [5], the compound was classed as inactive. Also, the z-score in assay [6] was -1.08 (inactive) and -0.55 (inactive).
Regarding `O=C(Nc1ccncc1)c1cc([N+](=O)[O-])ccc1Cl`, the inhibition in assay [1] was 0% (inactive); in [8] (at 0.5 µM, stronger effect = higher value), -6.15% (inactive); in assay [8] (measured here: combination with BGB IC20, at 0.005 µM) it was -50.3%; in [8] (measured here: combination with BGB IC40, at 0.005 µM), -79.8%; in assay [8] (measured here: combination with BGB IC40, at 0.05 µM) it was -56.1%; in assay [8] (measured here: combination with cisplatin, at 0.5 µM, stronger effect = higher value), -30.4%. Besides, the inhibition is -22.9% in [8] (measured here: combination with cisplatin, at 5 µM, stronger effect = higher value); -13.6% in assay [9] (BGB combo, at 5 µM); 1.6% (inactive) in [9] (at 0.5 µM); 3.19% in assay [9] (cisplatin combo, at 5 µM); -13.6% in assay [9] (measured here: with BGB IC20 combination, at 0.5 µM); 24.4% in [9] (measured here: with cisplatin IC20 combination, at 0.5 µM). Further, the inhibition in assay [9] (single agent, at 5 µM) is -14.1%; in [10] (BGB IC20 combo, at 0.005 µM), -18%; in assay [10] (BGB IC40 combo, at 0.005 µM), -35.6%; in [10] (BGB IC40 combo, at 0.05 µM), 0.746%; in assay [10] (at 0.5 µM), -34.7% (inactive); in assay [10] (cisplatin combo, at 0.05 µM) it was -4.27%. The inhibition is -45.9% in [10] (cisplatin combo, at 0.5 µM); -23.5% in [10] (cisplatin combo, at 5 µM); -11.4% in [10] (measured here: 5 uM single agent, at 5 µM); -15.1% (inactive) in assay [11] (at 0.5 µM); -10.2% in assay [11] (measured here: with BGB IC20, at 0.5 µM); 1.89% in [11] (measured here: with BGB IC20, at 5 µM). In addition, the inhibition in [11] (measured here: with cisplatin IC20, at 0.5 µM) is -20.9%; in assay [11] (measured here: with cisplatin IC20, at 5 µM), -16.5%; in assay [11] (single agent, at 5 µM) it was -8.5%; in assay [12] (at 0.5 µM), -25.3% (inactive); in [12] (measured here: BGB combination, at 0.5 µM), -15.4%; in assay [12] (measured here: BGB combination, at 5 µM) it was -30%. Besides, the inhibition in assay [12] (measured here: cisplatin combination, at 0.5 µM) was -47.1%; in assay [12] (measured here: cisplatin combination, at 5 µM), -23.8%; in [13] (at 0.5 µM), -26.5% (inactive); in assay [13] (cisplatin combination, at 0.5 µM), -23.3%; in [13] (cisplatin combination, at 5 µM), -134%; in assay [13] (measured here: BGB IC40 combination 0.05 uM, at 0.05 µM), -33.5%. The inhibition is 23.7% in assay [13] (single agent, at 5 µM); -25.9% (inactive) in assay [14] (at 0.5 µM); 23.7% in assay [14] (cisplatin combo, at 5 µM); -24.6% in assay [14] (measured here: BGB IC40 combination, at 0.05 µM); -52.5% in assay [14] (measured here: combination with cisplatin, at 0.5 µM); -3.16% in assay [14] (single agent, at 5 µM). Further, the fluorescence ratio (interference) in assay [2] is 1 (inactive). For the same compound, in [3], the remaining activity is 127% (inactive). The result in assay [5] was inactive. The z-score is 0.0073 (inactive) in assay [7] (setting [23]); -0.438 in assay [7] (setting [24]); -1.12 (inactive) and -0.63 (inactive) in assay [6].
In the case of `Nc1nc2c(cnn2CCc2ccccc2)c2nc(-c3ccco3)nn12`, the inhibition in [1] is 0% (inactive). For the same compound, in [2], the fluorescence ratio (interference) was 1 (inactive). For the same compound, the remaining activity in [3] was 107% (inactive). The fold change in assay [4] (setting [19]) is 0.995 (inactive) and 1.05 (inactive); in [4] (setting [20]) it was 1.09 and 1.04. For the same compound, the cell count is 10300 and 7560 in assay [4] (setting [21]); 10400 and 7200 in [4] (setting [22]). For the same compound, in [5], the compound was classed as inactive. The z-score in assay [6] was 0.15 (inactive) and -0.35 (inactive).
One may read the viability as a read-out of living cells in per cent, often relative to untreated cells. For the compound `CN1CCc2cccc3c2[C@H]1Cc1ccc(O)c(O)c1-3`, in assay [15], the survival is 6.58 (inactive). Further, in assay [16], the parasite load remaining is 7.04% (inactive) and 82% (inactive) and 31.2% (inactive). Also, the viability in [16] was 42.7% and 84.6% and 138%. Moreover, the remaining activity in [3] was 113% (inactive). Moreover, the fold change in [4] (setting [19]) is 0.946 (inactive) and 0.949 (inactive) and 0.917 (inactive); in assay [4] (setting [20]) it was 0.839 and 1.17 and 0.734. The cell count in assay [4] (setting [21]) was 7920 and 7790 and 8530; in assay [4] (setting [22]), 8370 and 8210 and 9300. For the same compound, the z-score in [7] (setting [23]) is 0.207 (inactive) and -0.194 (inactive); in assay [7] (setting [24]), 0.641 and 0.16; in [6], -1.04 (inactive) and -2.25 (inactive).
In the case of `O=C(Nc1ccccc1)c1cc([N+](=O)[O-])ccc1Cl`, the period change in [17] was -0.23 h (inactive). Further, the inhibition in [1] was -5% (inactive). Moreover, in [2], the fluorescence ratio (interference) is 1 (inactive). In addition, in [3], the remaining activity was 120% (inactive). In addition, the fold fluorescence in assay [18] was 3.58 [at 180.7 µM] (inactive). The compound was called inactive in assay [5]. In addition, the z-score in assay [7] (setting [23]) is -0.372 (inactive); in assay [7] (setting [24]), 0.0531; in [6] it was -0.715 (inactive) and -0.72 (inactive).
